TDP1 cell noCPT: qHTS for Inhibitors of human tyrosyl-DNA phosphodiesterase 1 (TDP1): qHTS in cells in absence of CPT; AID 686978, 2013; DT40 Tdp1-/- hTDP1 cells, no CPT, ATP luminescence, 48 h; actives 15% (n = 420,000); Potency, µM (doses to about 46.2 µM), without a hit: at the highest dose activity change, negative = growth inhibition, usual class: inhibitors; note: potency is the fitted concentration of half-maximal effect; nearly all actives have a fitted effect of over 55% in size
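Growth kinetics read by CellTiter-Glo luminescence after ≥48 hr at 37 °C. Cells: DT40 Tdp1-/- stably carrying human TDP1, 400 per well, compound exposure in the absence of CPT (DMSO vehicle).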
HT1080 IDH1KD tx: kills HT-1080 cells with IDH1 knockdown. HT-1080 IDH1 knockdown viability, ATP luminescence, 48 h. Potency, µM (doses to about 46.1 µM), without a hit: at the highest dose activity, negative = toxicity, most hits filed as cytotoxic. actives 2% (n = 360,000);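 note: potency is the fitted concentration of half-maximal effect; 0% = DMSO wells and -100% = cell-free medium wells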
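Luminescent ATP read-out (CellTiter-Glo, 10 min at room temperature) after 48 h compound exposure at 37 °C gave viability of IDH1-knockdown HT-1080 cells. Activity was normalised to DMSO and cell-free wells, then fitted as concentration-response curves.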
TDP1 cell CPT: growth inhibition of DT40 Tdp1-/-;hTDP1 cells with camptothecin (screen for TDP1 inhibitors) | AID 686979 | chicken DT40 Tdp1-/-;hTDP1 cells + 20 nM CPT, ATP luminescence, 48 h | Potency, µM (top dose mostly 46.2 µM), for the others: top-dose activity change, negative = growth inhibition, usual class: inhibitors | actives 12% (n = 420,000); note: potency is the fitted concentration of half-maximal effect; nearly all actives have a fitted effect of over 55% in size
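Chicken DT40 Tdp1-/- cells complemented with human TDP1, 400 cells/well, exposed to compounds plus 20 nM camptothecin for at least 48 h at 37 C; viability read as ATP content by CellTiter-Glo luminescence.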
HT1080NT lethal: kills 2HG-producing HT-1080-NT fibrosarcoma cells; HT-1080-NT fibrosarcoma viability, CellTiter-Glo ATP luminescence, 48 h; Potency, µM (titrated, usually from 46.1 µM), without a hit: at the highest dose activity, negative = less viability, most hits filed as cytotoxic; actives 1.6% (n = 360,000);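 note: NT is the 2HG producing partner of a matched IDH1 knockdown line; potency is the fitted concentration of half-maximal effect; 0% = DMSO-treated cells and -100% = media-only wells without cells; nearly all actives have a fitted effect of over 55% in size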
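Viability by CellTiter-Glo luminescence after 48 h compound exposure at 37C of HT-1080-NT cells (750/well, RPMI, 5% FBS). % activity scaled between DMSO wells and medium-only wells, then curve-fitted and categorized by curve class.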
IL-1B inflam inh: inhibitors of inflammasome signaling (IL-1 beta secretion). THP-1 LPS/ATP IL-1B secretion, AlphaLISA, 16 h; active compounds read low. actives 4.7% (n = 360,000). activity change, % at 57.5 µM; in the data active = activity change below about -50%; inconclusive = mostly about -30% to -49%
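Secreted IL-1B measured by AlphaLISA bead assay after 16 h compound exposure of THP-1 cells; compounds (final up to 57.5 uM) added 1 h before LPS (250 ng/mL) and ATP (1.25 mM) stimulation; lower signal means less secretion.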
* = called active by the depositor; u = inconclusive; x = no result given; [ ] = remark or other dose. Rows were chosen to be rich in hits. Some 19% of all compounds tested hit in one or more screens of this group. Unless noted, calls come from the whole dose curve; as a rule, active = well fitted curve in the direction sought with a large enough effect; inconclusive = small, poorly fitted or top-dose-only effect, or another doubt; inactive = no such curve, though single readings can be large; an effect the other way counts as inactive or inconclusive. Unless noted, % is set by controls: 0 for no effect and ±100 for the full control effect.

SMILES	TDP1 cell noCPT	HT1080 IDH1KD tx	TDP1 cell CPT	HT1080NT lethal	IL-1B inflam inh
COc1ccccc1-n1c(-c2ccc(Cl)cc2)c[nH]c1=S	21µM*	4%	23µM*	8%	24
COc1ccccc1CNC(=O)CCc1c(C)nc2cc(-c3ccccc3OC)nn2c1C	u	-4%	u	-6%	-9
CCOc1ccccc1NC(=O)c1nnn(CC(=O)Nc2ccc3c(c2)OCO3)c1N	11%	-9%	0%	1%	-8
Cc1ccc(C2=NN3C(=O)c4ccccc4C3C2)cc1 (stereo not given)	u	14%	-30%	9%	-7
O=C1c2ccccc2[C@@H]2C[C@@H](O)[C@H](Nc3cccc4ccccc34)CCN12	16µM*	-6%	u	-3%	-7
CC(=O)c1ccc(N=c2scc(C)n2C(C)C)cc1	u	15%	-29%	14%	-14
O=C(CCc1ccc(Oc2cc([N+](=O)[O-])cc([N+](=O)[O-])c2)cc1)N1CCCCCC1	u	-14%	18µM*	-13%	u
CCCCNC(=S)N(Cc1ccco1)Cc1cc2cc3c(cc2[nH]c1=O)OCCO3	10%	5%	7%	6%	31
Cc1ccc(CN(C(=O)c2ccc([N+](=O)[O-])cc2)C2CCS(=O)(=O)C2)o1 (stereo not given)	u	-1%	u	4%	1
CC(C)C[C@H]1CN=C(Nc2ccccc2)N1CCC1CCCCC1	16µM*	0%	u	-2%	-7
O=C(CN1C(=O)CCc2cc(S(=O)(=O)N3CCOCC3)ccc21)Nc1cccc(Cl)c1	4%	x	-28%	x	x
OCn1c2ccccc2c2ccccc21	u	-3%	u	-4%	0
CCCCc1c(Cc2cccc(F)c2)ncn1CCc1ccccc1OC	13µM*	u	u	16µM*	0
N#C/C(=C\c1ccc(OC(=O)c2ccc(Br)s2)cc1)c1nc2ccccc2[nH]1	u	16%	u	24%	3
CCN=c1scc(-c2ccc3c(c2)NC(=O)CO3)n1N=C1CCCC1	8.2µM*	u	u	u	-5
CN(CC(=O)Nc1ccccc1Br)C(=O)CNC(=O)Cc1cccc2ccccc12	u	0%	-19%	-7%	13
Cc1ccc(NC(=O)CCc2ccc(C)o2)c(C)c1	-26%	-21%	u	-6%	0
O=C(CN1C(=O)NC2(CCCc3ccccc32)C1=O)Nc1cc(F)ccc1F (stereo not given)	u	-6%	u	-10%	5
CCOC(=O)C(O)(CC(=O)c1ccc(OC)cc1)C(F)(F)F (stereo not given)	-8%	-2%	-2%	-2%	50
COc1cccc(NC2=C(Cl)C(=O)OC2OC(=O)c2ccco2)c1 (stereo not given)	15µM*	-23%	12µM*	u	u
CCOC(=O)C(NC(=O)c1ccccc1)=C(C)C	-15%	-5%[9.24 µM]	-15%	5%	26
CCOC(=O)c1c(C)[nH]c(CCC(=O)NCCCN2CCN(c3ccc(F)cc3)CC2)c1C	10µM*	x	21µM*	x	x
Cc1ccc(C(=O)Nc2cc(S(=O)(=O)N3CCOCC3)ccc2N2CCCC2)cc1	u	-11%	-15%	-4%	u
COc1ccc(NC(=S)NNC(=O)CNc2ccc(Cl)cc2)cc1	-30%	-6%	u	-3%	-1
O=C(CSc1nnc(-c2ccccc2)n1-c1ccccc1)c1ccc[nH]1	u	6%	u	7%	0
SMILES	TDP1 cell noCPT	HT1080 IDH1KD tx	TDP1 cell CPT	HT1080NT lethal	IL-1B inflam inh
Cc1ccc(Cl)cc1NC(=S)N(CCN(C)C)C(C)c1ccccn1 (stereo not given)	0%	-1%	1%	0%	-73*
COc1cccc(CNC(=O)c2cc(C)nc3c2c(C)nn3-c2ccc(C)cc2)c1	16µM*	x	u	x	x
COc1cccc(CNC(=O)COc2cc3c(c4oc(=O)cc(C)c24)CCC(C)(C)O3)c1	16µM*	-5%	21µM*	-1%	-8
CCn1c(SCc2nc3ccccc3c(=O)[nH]2)nc2ccccc21	21µM*	-17%	u	-5%	-11
CCn1c(=O)c(C(=O)Nc2ccccc2C)c(O)c2ccccc21	23µM*	-29%	u	4%	16
COc1ccc(OCC(O)CNS(=O)(=O)c2cccc(Cl)c2)cc1 (stereo not given)	u	-14%	u	-6%	-5
O=Cc1cn(-c2ccccc2)nc1-c1ccccc1	u	-9%	u	-9%	-5
CN(C)C(=O)CSc1nc(-c2ccccc2)nc2c1CCCC2	u	u	u	-28%	-70*
CN1CCN(S(=O)(=O)c2cccc(C(=O)N(Cc3nnc(-c4ccc(Cl)cc4)o3)C3CC3)c2)CC1	u	-11%	21µM*	-18%	u
CCCCN1C(=N)N([C@@H](CN2CCC[C@H]2CN2C(N)=NC[C@@H]2Cc2ccccc2)C(C)C)C[C@H]1Cc1ccccc1	16µM*	5%	u	0%	-6
O=C(CCl)N1c2ccccc2Sc2ccc3ccccc3c21	2.3µM*	u	3.7µM*	18µM*	-104*
O=C(NCCCc1ccccc1)C1CCN(C(=O)N2CCOc3ccc(Cl)cc32)CC1	15µM*	x	16µM*	x	x
CCNc1ncc2nc(C)c(=O)n(C[C@H]3CCCO3)c2n1	-17%	x	u	x	x
CCC(NC(=O)c1cc(COc2ccc(C)nc2)on1)c1ccc(C)cc1 (stereo not given)	u	-5%	16µM*	u	-11
CCC(CC)C(=O)Nc1ccc(OCc2cc(=O)n3ccc(C)cc3n2)cc1	-15%	x	-4%	x	x
C=CCNc1nc(Cl)nc(Nc2cc(Cl)ccc2OC)n1	u	-19%	u	-10%	-2
COc1cccc(C(=O)Nc2cccc(C(C)=O)c2)c1	-4%	3%	22%	6%	14
COC(=O)c1ccc(Cn2c(SCc3ccccc3)nc3ccncc32)cc1	21µM*	x	u	x	x
COc1ccc(NC(=O)COCc2cc(-c3ccco3)on2)cc1Cl	-24%	x	u	x	x
CC(C)c1ccc(-c2c(C#N)c(N)nc(SCC(=O)N3CCCCC3)c2C#N)cc1	u	-3%	9.2µM*	-20%	48

Source: PubChem (National Center for Advancing Translational Sciences (NCATS))
